Shown are actives, neighbours in structure and some others; about 5.9% of the full set was active somewhere.
RORgamma inh – inhibitors of mouse ROR gamma transcriptional activity | P51450 | Drosophila S2 Gal4-RORgamma UAS-luciferase reporter, 20 h | Potency, µM (doses to about 53.6 µM), without a hit: top-dose activity change, negative = inhibition, actives largely listed as inhibitors | actives 5.4% (n = 310,000) | AID 2551; also: potency is read from the fitted curve at half-maximal effect; nearly all actives have a fitted effect of over 60% in size
Target sequence (P51450 whole entry, looked up, the tested form may be a part): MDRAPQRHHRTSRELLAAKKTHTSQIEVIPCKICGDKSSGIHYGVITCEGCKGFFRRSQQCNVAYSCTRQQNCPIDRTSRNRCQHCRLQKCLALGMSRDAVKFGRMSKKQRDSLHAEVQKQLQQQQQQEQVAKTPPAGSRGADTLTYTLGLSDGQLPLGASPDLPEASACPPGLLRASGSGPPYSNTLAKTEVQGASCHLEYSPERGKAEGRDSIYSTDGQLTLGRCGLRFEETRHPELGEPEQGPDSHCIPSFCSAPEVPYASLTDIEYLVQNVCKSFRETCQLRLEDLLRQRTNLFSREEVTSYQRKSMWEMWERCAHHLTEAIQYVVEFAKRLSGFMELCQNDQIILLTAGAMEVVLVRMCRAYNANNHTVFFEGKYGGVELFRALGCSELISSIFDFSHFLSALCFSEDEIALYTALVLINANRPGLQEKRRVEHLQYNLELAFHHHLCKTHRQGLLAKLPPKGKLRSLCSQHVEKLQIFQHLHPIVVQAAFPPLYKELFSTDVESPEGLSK
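Stable Schneider cell line, Gal4 DNA-binding domain fused to ROR gamma, UAS-luciferase. Cmpd 1 hr RT → CuSO4 700 uM final → 20 hr RT → luciferase reagent 10 min → luminescence.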
FBPA coupling cs – inhibits coupling enzyme system, counter-screen for aldolase hits; activity change, negative = inhibition, % at 58.2 µM, hits read low; coupling enzyme system counterscreen, AmpLite Red fluorescence; actives 0.67% (n = 290,000); in the data active = activity change below about -30%
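First, compound is pin-transferred into glyceraldehyde-3-phosphate coupling-enzyme reagent at 57.5 uM final and held 10 min at RT. Next, substrate, coupling system and AmpLite Red are added. After 20 min RT, fluorescence (525/598 nm) is read.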
rTrxR1 inhibitor – blocks rat thioredoxin reductase 1; Potency, µM (top dose mostly 114 µM), without a hit: at the highest dose activity change, negative = inhibition, usual class: inhibitors; recombinant rTrxR1, NADPH fluorescence consumption, selenite substrate; O89049; actives 1% (n = 390,000); also: potency is read from the fitted curve at half-maximal effect; nearly all actives have a fitted effect of over 65% in size
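Rat TrxR1 (90 nM in the dispensed reagent) was pre-reduced with 400 uM NADPH for 5 min at room temperature, then incubated with compound for 15 min. After 400 uM selenite was added, NADPH fluorescence (Ex 340/Em 450 nm) was followed for 8 min.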
Gal4-VP16 FLuc – inhibits Gal4-VP16 luciferase reporter, ROR gamma counter-screen; actives 3.5% (n = 310,000); Potency, µM (highest dose often 53.6 µM), for the others: at the top dose activity, negative = inhibition, hits mostly inhibitors; Drosophila S2 Gal4-VP16 UAS-luciferase, luminescence, 20 h;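 also: Gal4-VP16 expression switched on by copper sulfate through the metallothionein promoter; potency is read from the fitted curve at half-maximal effect; nearly all actives have a fitted effect of over 50% in size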
GALK inh – inhibitors of human galactokinase. P51570. Potency, µM (top dose mostly 57.5 µM), for the others: top-dose activity change, negative = inhibition, most hits filed as inhibitors. Purified GALK, Kinase-Glo residual ATP luminescence. actives 0.007% (n = 270,000); also: potency is read from the fitted curve at half-maximal effect
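ATP-depletion format; final 35 uM ATP, 100 uM D-galactose, 5 nM enzyme; pH 8.0 HEPES/Mg2+ buffer; 60 min RT; luminescence read 10 min after detection reagent.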
TrxR1 substrate – rat thioredoxin reductase 1 substrate activity; purified TrxR1 substrate turnover, NADPH consumption readout; Potency, µM (doses to about 114 µM), inactives show top-dose activity change, negative = substrate turnover; actives 0.01% (n = 390,000); AID 588456; also: potency is read from the fitted curve at half-maximal effect; nearly all actives have a fitted effect of over 50% in size
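Rat TrxR1, dispensed at 90 nM, was prereduced with 400 uM NADPH (final) for 5 min at ~22 deg C, then incubated with compound 15 min before 400 uM selenite. A first-read NADPH fluorescence drop versus no-compound background flagged substrates.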
* hit, by the source's call; u = inconclusive; x = not tested or not shown; ! = a repeat was not active; [ ] = another dose, or the depositor's remark. Unless noted, calls follow the shape of the dose curve; as a rule, active = well fitted curve in the direction sought with a large enough effect; inconclusive = small, poorly fitted or top-dose-only effect, or another doubt; inactive = no such curve, though single readings can be large; an effect the other way counts as inactive or inconclusive. % is scaled to controls: 0 for no effect and ±100 for the full control effect.

SMILES	RORgamma inh	FBPA coupling cs	rTrxR1 inhibitor	Gal4-VP16 FLuc	GALK inh	TrxR1 substrate
COc1cc(CN2CCc3ccccc3C2)ccc1O	5.6µM*	1	-17%	3.5µM*	-1%	3%
O=C(N=Nc1c(O)n(Cc2ccccc2)c2ccccc12)c1cc2ccccc2cc1O	u	4	2%	-46%	1%	-3%
O=C(CC(=O)c1ccccc1)Nc1cc(C(F)(F)F)ccc1Cl	u	-8	-2%	u	0%	-3%
COc1ccc(OC)c(-n2c(-c3ccc(C)cc3)n[nH]c2=S)c1	4µM*	2	-9%[57.1 µM]	u	-1%	7%[57.1 µM]
O=C1NC(c2cccc3ccccc23)Nc2ccc(Cl)cc21 (configuration not stated)	x	x	-1%[11.4 µM]	x	x	5%[11.4 µM]
COc1ccccc1/C=C/C(=O)OCC(=O)Nc1ccc2c(c1)OCCO2	x	x	13%	x	x	16%
CCn1ncc(C2=NOC(C(=O)Nc3ccc4c(c3)OCO4)C2)c1C (configuration not stated)	14%	-5	11%	16µM*	2%	8%
Fc1ccccc1/C=N/Nc1ncnc2ccccc12	2.8µM*	-4	2%	4.5µM*	-2%	-12%
CCOc1ccc(-c2nnc(-c3ccncc3)o2)cc1	13µM*	1	-15%	u	-2%	17%
Cc1cc(C(=O)Nc2sc3c(c2C#N)CCC(C(C)(C)C)C3)no1 (configuration not stated)	10%	3	8%[57.1 µM]	-4%	2%	13%[57.1 µM]
COc1cc(/C=N/N=C2/NC(=O)C(Cc3ccccc3)S2)ccc1O (configuration not stated)	14µM*	5	-19%	u	-3%	-17%
COc1ccc(NC(=O)N2CCCC2C(=O)Nc2ccccc2)cc1 (configuration not stated)	6%	5	3%	-2%	0%	-3%
COc1cccc(-c2cn3ncsc3n2)c1	x	x	27%	x	x	6%
Cc1cccc(C)c1NC(=S)NC(=O)c1ccccc1F	4.5µM*	3	u	6.3µM*	2%	-3%
Cc1nn2c(NCCN3CCOCC3)c3c(nc2c1-c1ccccc1)CCCC3	1.6µM*	-1	-15%	3.5µM*	-1%	-2%
Cc1ccc(S(=O)(=O)N(C)CC(=O)Nc2nc3ccccc3s2)cc1	u	1	-9%	-81%	-4%	-15%
O=C1C(=O)N(CCN2CCOCC2)C(c2ccccn2)/C1=C(/O)c1ccc(F)cc1 (configuration not stated)	-17%[10 µM]	-22	u	5%	2%	-10%
CC1CCCN(CCC(=O)c2ccc(Br)cc2)C1 (configuration not stated)	u	1	u	20µM*	0%	10%[11.4 µM]
c1ccc(N(c2ccccc2)c2nc(N3CCCC3)nc(-n3ccnc3)n2)cc1	7.1µM*	4	31%	11µM*	0%	14%
C=CCn1c(C)nc2ccccc2c1=O	0%	3	1%	-8%	6%	-8%
O=C(O)c1cccc(N2C(=O)CSC2=S)c1	-42%	0	6%	5%	5%	3%
CCC(Sc1nnc2c3ccccc3n(CC)c2n1)C(=O)Nc1nnc(C(C)C)s1 (configuration not stated)	x	x	5%	x	x	-3%
CCOc1ccc(NC(=O)N(CCN2CCOCC2)Cc2ccc3c(c2)CCCN3CC)cc1	12%	-2	-10%	-2%	3%	-4%
CCc1cc(C(=O)N2CCN(S(=O)(=O)c3ccccc3F)CC2)sc1C	x	x	22%	x	x	-5%
CC1CCN(S(=O)(=O)c2ccc3nc(Nc4ccc(C#N)cc4)ccc3c2)CC1	x	x	18%[57.1 µM]	x	x	38%[57.1 µM]
SMILES	RORgamma inh	FBPA coupling cs	rTrxR1 inhibitor	Gal4-VP16 FLuc	GALK inh	TrxR1 substrate
CN1c2ccsc2C(O)=C(C(=S)Nc2ccccc2)S1(=O)=O	10µM*	7	u	u	-4%	-25%
CCCCc1nc(NCCNC(=O)c2ccco2)c(C#N)c2c1CSC(C)(C)C2	1%	0	50µM*	-9%	-4%	77%
CCOC(=O)CCCC(=O)N1CCN(/[N+]([O-])=N/Oc2ccc([N+](=O)[O-])cc2[N+](=O)[O-])CC1	x	x	16µM*	x	x	-6%
Cc1ccccc1OCc1n[nH]c(=S)n1Cc1ccccc1	3.5µM*	6	-14%[57.1 µM]	u	1%	8%[57.1 µM]
O=C(CCN1CCC2CCC(C2)C1)c1ccccc1 (configuration not stated)	x	x	0.71µM*	x	x	3%[11.4 µM]
Cc1cccc(NC(=S)N(CCN(C)C)C(C)c2ccccn2)c1 (configuration not stated)	11µM*	1	16%	-13%	-2%	3%
c1ccc(-c2nc3nc4ccccc4nc3n2Cc2ccco2)cc1	-91%	-2	32µM*	20µM*	4%	9%[57.1 µM]
CCOc1ccc2c(c1)C(=O)c1cc(OCC(=O)O)ccc1-2	17%	-12	15%	-19%	0%	8%
Cc1ccc2c(c1)[nH]c1c(N3CCN(Cc4ccccc4)CC3)ncnc12	u	-1	5%	3.2µM*	4%	16%
COc1ccc(-c2cc(C(=O)OCC(=O)N3CCCCC3)c3ccccc3n2)cc1OC	x	x	2%[11.4 µM]	x	x	2%[57.1 µM]
N/C(=N\OCc1ccc([N+](=O)[O-])cc1)c1ccccn1	1.6µM*	-2	10%[57.1 µM]	2.5µM*	8%	5%[57.1 µM]
CC(=O)C1[C@H](N(C)C)CC2C3CC=C4CC(O)CC[C@]4(C)C3CC[C@@]21C (some centres not stated)	-15%	-1	14%	-8%	x	-3%
Cn1cccc1C1CCCN1CC(=O)Nc1ccc(F)c(F)c1F (configuration not stated)	x	x	3%	x	x	-2%
CCC(=O)NC(=S)Nc1ccc(NC(=O)c2ccco2)c(OC)c1	13µM*	-14	u	u	0%	-5%
O=C1C=C(c2ccccc2)C(=O)N1Nc1ccccc1	4.5µM*	1	3.2µM*	5µM*	0%	12%
Cc1ccc2[nH]c3c(N4CCCCCC4)ncnc3c2c1	8%[0.365 µM]	-6	x	x	1%	x
O=C(Nc1ccc2nc3n(c(=O)c2c1)CCCCC3)c1c(F)ccc([N+](=O)[O-])c1F	-94%	x	50µM*	7.9µM*	0%	-5%
CCOc1cccc(-c2c(C(=O)N/N=C/c3ccco3)nnn2-c2nonc2N)c1	11µM*	x	4%	25µM*	-8%	3%
COc1cccc(/C=N/NC(=O)C(=O)N2CCCCCC2)c1O	7.9µM*	x	-19%	10µM*	3%	-14%
CC(C)(CC(=O)O)CC(=O)Nc1ccccc1Oc1ccccc1	-3%	-2	12%	3%	x	4%

Source: PubChem BioAssay (National Center for Advancing Translational Sciences (NCATS))
